Data taken from PubChem BioAssay (NCI).
Compounds without any hit were thinned out: in the full panel of roughly 83,000, 20% have a hit.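 In brief: 96-well plates, 48 h treatment, single concentration, percent growth endpoint.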 Values without a mark were called inactive. Calls of active or inactive are those of the source. The calls were made as follows: active = growth percent below 10; inactive = the rest.

Key:
Test in all cases: NCI-60 one-dose screen, 48 h (100 = growth as untreated, 0 = no growth, -100 = all killed)
Conditions in all cases: 10 µM unless noted
HCT-15 colon = test system: HCT-15 colon
HT29 colon = test system: HT29 colon
SNB-75 CNS = test system: SNB-75 CNS
SNB-19 CNS = test system: SNB-19 CNS
U251 CNS = test system: U251 CNS
PC-3 prostate = test system: PC-3 prostate
SK-MEL-5 melanoma = test system: SK-MEL-5 melanoma
UACC-62 melanoma = test system: UACC-62 melanoma
LOX IMVI melanoma = test system: LOX IMVI melanoma
SK-MEL-28 melanoma = test system: SK-MEL-28 melanoma

| SMILES | growth (HCT-15 colon) | growth (HT29 colon) | growth (SNB-75 CNS) | growth (SNB-19 CNS) | growth (U251 CNS) | growth (PC-3 prostate) | growth (SK-MEL-5 melanoma) | growth (UACC-62 melanoma) | growth (LOX IMVI melanoma) | growth (SK-MEL-28 melanoma) |
| --- | --- | --- | --- | --- | --- | --- | --- | --- | --- | --- |
| CC(C)(C)Nc1nc2c(OCCc3ccccc3)cccn2c1-c1cccc(Oc2ccccc2)c1 | 6.6% (active) | 6.41% (active) | 43.5% | 24.5% | 13.5% | 17.5% | -75% (active) | 15% | 3.93% (active) | 34% |
| O=C(CSc1nnc(-c2ccc(Cl)cc2)n1-c1ccccc1)Nc1cccc(F)c1 | 67.8% | 48.1% | -14.1% (active) | 48.3% | 14.1% | 62.1% | 87.9% | 93.5% | 0.1% (active) | 78% |
| C=C1CCc2nc(SCC(=O)O)ccc2N1 | 99.1% | 109% | 85.1% | 92.7% | 112% | 104% | 101% | 93.2% | 96.9% | 106% |
| CCOC(=O)c1c(NC(=O)c2ccc(C(F)(F)F)cc2)sc2c3c(ccc12)OCN(C)C3 | -38.2% (active) | -81% (active) | 69.7% | 26.7% | -72.5% (active) | 65.3% | 94.7% | 88% | -95.1% (active) | 95.8% |
| Cc1ccc(S(=O)(=O)NCCCNc2nccc(-c3[nH]c(-c4ccccc4)nc3-c3ccc(F)c(O)c3)n2)cc1 | 76% | 96.2% | 73.9% | 107% | 98.2% | 69.5% | 38.6% | 18.7% | 73.8% | 38.3% |
| C#Cc1cc(OC)c(C(=O)Nc2ccc(F)cc2C(=O)Nc2cccc(S(=O)(=O)C(F)(F)F)c2)cn1 | -8.48% (active) | -30.3% (active) | -80.4% (active) | 17.6% | 0.45% (active) | 4.89% (active) | -49% (active) | 18.8% | -82.1% (active) | 50% |
| Cc1ccc2c(n1)C(=O)C(Cl)=C(Nc1ccc(C)c(C)c1)C2=O | 23.6% | 103% | 87.6% | 56.2% | 71.8% | 45.3% | 6.91% (active) | 49.3% | 0.982% (active) | 58.3% |
| Brc1ccc(-c2cc(-c3ccc4c(c3)OC=CO4)n[nH]2)s1 | 61.9% | 74.1% | 74% | 91.7% | 88.8% | 101% | 89.4% | 83.2% | 89.9% | 91.6% |
| CN(C)S(=O)(=O)c1ccc(-c2nc(C(Cl)Cl)nc3cc(-c4ccccc4)nn23)cc1 | 47.7% | 45.6% | 84.7% | 85.2% | 66.2% | 87.7% | 92% | 11.7% | 44.5% | -4.08% (active) |
| O=S(=O)(Oc1ccc(-c2cn3ccsc3n2)cc1)c1cccc(C(F)(F)F)c1 | 96.8% | 107% | 102% | 96.4% | 100% | 97.9% | 98.3% | 81.3% | 112% | 99.6% |
| N#Cc1c(-c2ccc(F)cc2)cc(-c2c[nH]c3ccccc23)nc1-c1c[nH]c2ccccc12 | 99.6% | 110% | 98.6% | 102% | 94.9% | 103% | 100% | 98.3% | 107% | 107% |
| CCOC(=O)C1=C(C)NC(C)=C(C(=O)OCc2ccccc2)C1c1cccc(C#N)c1 (stereo not given) | 23% | 11.5% | -4.08% (active) | 41.5% | 41.4% | 33.1% | 54.3% | 33.4% | 35.8% | 51.2% |
| CNC(=O)c1cc(Oc2ccc3c(c2)sc2nc(-c4ccc(N(C)C)cc4)cn23)ccn1 | 8.11% (active) | -16.1% (active) | 17.8% | 25% | 13.5% | 32.4% | 11.9% | 41.4% | 0.0095% (active) | 56.8% |
| O=C(COc1ccc(/C=C2\C(=O)Nc3ccc(Cl)cc32)cc1)Nc1ccc(Cl)cc1 | 42.1% | 55.8% | 78.9% | 78.2% | 5.92% (active) | 41.7% | 78% | 27.8% | 1.2% (active) | 78.6% |
| Oc1ccc(-c2nc3ccc(/C(=N\N=C\c4ccc(Cl)cc4)c4ccccc4)cc3[nH]2)cc1 | 71.1% | 75.4% | 93.4% | 91.7% | 86.6% | 52.9% | 84.1% | 84.1% | 57.4% | 91% |
| C[C@H]1OCC2(CCN(c3cnc(C(=O)Nc4cc(F)cc5cccnc45)cn3)CC2)[C@H]1N | 14.5% | 30.3% | 62.9% | 73.5% | 66.3% | 50.8% | 93.2% | 31.7% | 33.2% | 61.4% |
| CN1CCN(Cc2ccc(NC(=O)c3cncc(C#Cc4cnc5ccc(OCC6COC6)nn45)c3)cc2C(F)(F)F)CC1 | -32.9% (active) | -50.9% (active) | -97.9% (active) | -44.9% (active) | -66.8% (active) | -27.7% (active) | -97% (active) | -49.8% (active) | -94% (active) | -85% (active) |
| C#C[C@]1(O)CC[C@H]2[C@@H]3CC=C4c5sc(Nc6ncccc6C)nc5CC[C@]4(C)[C@H]3CC[C@@]21C | -1.06% (active) | 25.4% | -2.92% (active) | 1.7% (active) | 3.14% (active) | -18.4% (active) | 5.96% (active) | -25.9% (active) | -78% (active) | -78.7% (active) |
| NCCNC(=O)c1cccc(COc2ccccc2NC(=O)c2cc(Br)c(Br)[nH]2)c1 | 72.7% | 101% | 94.1% | 71.1% | 77.5% | 82.1% | 98.9% | 96.8% | -30.8% (active) | 102% |
| Cc1csc(/N=C(N)/N=C(\N)c2cccc(Br)c2)n1 | 67% | 97.4% | 72.8% | 79.2% | 91.5% | 87.9% | 97.6% | 74.5% | 90.4% | 92.1% |
| O=C1[C@@H]2Cc3c([nH]c4ccccc34)[C@@H](c3ccc(Cl)cc3)N2C(=O)CN1C1CCN(Cc2ccccc2)CC1 | 34.1% | -28.4% (active) | 29% | 50.5% | 34.7% | 21.4% | 54.2% | 62.3% | -15% (active) | 88.1% |
| C/C(=N/N)c1nnn(-c2ccc(Br)cc2)c1C | 103% | 106% | 98.1% | 97.9% | 98.6% | 95.8% | 99.6% | 98.1% | 86.2% | 99.2% |
| Cc1ccc2c(n1)C(=O)C(Cl)=C(Nc1ccc(C#N)cc1)C2=O | 1.89% (active) | 106% | 110% | 96.4% | 96.6% | 89.6% | 98.9% | 95.7% | 70.4% | 99.8% |
| COc1ccc(C(=O)c2c(N)c(C#N)cn2-c2ccc(Cl)cc2Cl)cc1 | 99.3% | 98.5% | 91% | 93.1% | 99.2% | 95.7% | 98.7% | 89.6% | 84% | 97.9% |
| N#C/C(=N\Nc1ccc(F)cc1)C(=O)Nc1cc(-c2ccccc2)nn1-c1ccccc1 | 8.61% (active) | 8.84% (active) | -5.46% (active) | 5.24% (active) | 8.65% (active) | 7.13% (active) | -51.4% (active) | 4.43% (active) | 12.5% | 22.1% |
